Where “and” joins values, the source holds several entries; their conditions need not be identical. Identical values can stand only once. Inconclusive results are not listed. A call without a number means that no potency is given here. A number with no mark means an inactive call. Calls of active or inactive are those of the source. Unless noted, calls follow the shape of the full dose curve.
Potency is read from the fitted curve at half-maximal effect.

D(2) dopamine receptor (Homo sapiens), sequence (P14416 whole entry, looked up): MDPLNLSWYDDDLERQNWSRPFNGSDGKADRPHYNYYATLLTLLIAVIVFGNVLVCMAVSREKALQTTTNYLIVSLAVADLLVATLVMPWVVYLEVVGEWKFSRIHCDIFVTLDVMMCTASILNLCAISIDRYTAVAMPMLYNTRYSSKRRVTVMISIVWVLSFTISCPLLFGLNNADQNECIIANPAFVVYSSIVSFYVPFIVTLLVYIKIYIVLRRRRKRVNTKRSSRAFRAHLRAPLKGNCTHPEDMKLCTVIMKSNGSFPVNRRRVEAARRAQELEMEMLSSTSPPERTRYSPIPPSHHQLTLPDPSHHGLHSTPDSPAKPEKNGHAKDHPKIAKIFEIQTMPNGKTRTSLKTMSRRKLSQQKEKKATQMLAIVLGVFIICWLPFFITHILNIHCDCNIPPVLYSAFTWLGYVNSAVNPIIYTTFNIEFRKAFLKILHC

The first assay concerns the target D(2) dopamine receptor (Homo sapiens) (UniProt P14416). The assay can be described thus: Dopamine D2 receptor (DRD2) small molecule agonists, cell-based qHTS assay (AID 1963594). Also: nearly all actives have a fitted effect of over 35% in size. The following applies: HEK293-DRD2 cAMP HTRF, agonist mode, 30 min; series mostly up to 92.4 µM. The procedure, abridged:
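HEK293 cells stably expressing DRD2 were cultured 24 h at 37 C, then given Ro20-1724 (0.1 mM final) and compounds for 10 min at room temperature. NKH477 (200nM) was then added for 30 min. cAMP was read by HTRF.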
(In general: qHTS replaces the single test concentration by a dilution series.)
Take `CCCCCCOC(=O)c1ccc(O)cc1`: the Potency result is “inactive”.
As to `CCCCCCC(C)OC(=O)COc1nc(F)c(Cl)c(N)c1Cl` (stereo not drawn), the Potency result was “inactive”.
As for `CCCCCCOc1ccccc1C(N)=O`, the Potency entry was “inactive”.
Regarding `CCC(CN)=C(c1ccccc1)c1ccccc1`, the Potency entry was “inactive”.
Turning to `CCOC(=O)c1ccccc1OC`, the Potency result is “inactive”.
Still for that read-out and setting: for `CC(=O)NCCCS(=O)(=O)O` the value was “inactive”; for `OCCN1CCN(CCCN2c3ccccc3Sc3ccc(Cl)cc32)CC1`, “inactive”.
With `Nc1cccnc1N`, the Potency result is “inactive”.
`O=[N+]([O-])c1ccc(O)cc1`: the Potency entry is “inactive”.
On to `Cc1ccc(N/N=c2\c(=O)cc/c(=N\Nc3ccc(S(=O)(=O)O)cc3)c2=O)c(C)c1`, for which the Potency entry is “inactive”.
With `CC(C)(C)c1ccc(C(=O)O)cc1`, the Potency entry was “inactive”.
`CCOC(=O)COc1ccc2c(C)c(CCN(CC)CC)c(=O)oc2c1Cl`: the Potency entry was “inactive”.
Take `O=[N+]([O-])c1ccc(O/N=C/c2cc(Br)c(O)c(Br)c2)c([N+](=O)[O-])c1`: the Potency result was “inactive”.
Take `NC(N)=NN=C(/C=C/c1ccc([N+](=O)[O-])o1)/C=C/c1ccc([N+](=O)[O-])o1`: the Potency entry is “inactive”.
Take `CC(C)c1ccc2ncccc2c1`: the Potency entry is “inactive”.
As for `CCc1ccc(O)c(C(C)(C)C)c1`, the Potency entry was “inactive”.
For the compound `C=C1C(=C/C=C2\CCC[C@]3(C)[C@@H]([C@H](C)/C=C/[C@@H](O)C4CC4)CC[C@@H]23)C[C@@H](O)C[C@@H]1O`, the Potency entry was “inactive”.
In the case of `CC(=O)O[C@@]12CO[C@@H]1C[C@H](O)[C@@]1(C)C(=O)[C@H](O)C3=C(C)[C@@H](OC(=O)[C@H](O)[C@@H](NC(=O)OC(C)(C)C)c4ccccc4)C[C@@](O)([C@@H](OC(=O)c4ccccc4)[C@H]21)C3(C)C`, the Potency entry is “inactive”.
On the same count and under the same terms, in the case of `CC[C@@]1(O)C(=O)OCc2c1cc1n(c2=O)Cc2cc3c(CN(C)C)c(O)ccc3nc2-1` it was “inactive”; in that of `C[C@@H](c1ncncc1F)C(O)(Cn1cncn1)c1ccc(F)cc1F` (stereo partly drawn), “inactive”; in that of `O=C(O)Cn1cnnn1`, “inactive”.
Turning to `O=C(CC(=O)C(F)(F)F)c1ccccc1`, the Potency entry was “inactive”.
With `CN1C[C@H]2c3ccccc3Oc3ccc(Cl)cc3[C@@H]2C1`, the Potency result is “inactive”.
Turning to `CN1CCCN(C(c2ccccc2)c2ccc(Cl)cc2)CC1` (stereo not drawn), the Potency entry is “inactive”.
For the compound `NCCc1cnc[nH]1`, the Potency result was “inactive”.
Regarding `Oc1ccc(-c2ccccc2)c(Cl)c1`, the Potency entry was “inactive”.
Regarding `CCOc1cccc(-n2cc(C(=O)N3CCN(c4cc(C(=O)O)c5ccccc5c4)CC3)nc2-c2ccc(C)cc2)c1`, the Potency is 65.5 µM (active).
On to `OC(CCN1CCCCC1)(c1ccccc1)C1CC2C=CC1C2` (stereo not drawn), for which the Potency entry was “inactive”.
For `O=C(/C=C/c1ccccc1)NCCO`, the Potency entry is “inactive”.
Consider `CC(C)C=O`, for which the Potency entry was “inactive”.

The target is the same in the next assay. The assay can be described thus: Dopamine D2 receptor (DRD2) small molecule antagonists, cell-based qHTS assay (AID 1963595; active = well fitted inhibition curve with a large enough effect in the signal ratio in the repeat runs, with a control signal flat; the % refers to the signal ratio). The following applies: HEK293-DRD2 cAMP HTRF antagonist mode; series mostly up to 92.4 µM. In a few lines:
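Antagonist mode in DRD2-HEK293 cells: after compound addition with 0.1 mM Ro20-1724, cells received quinpirole (12 nM) and NKH477 (200 nM) for 30 min at room temperature; HTRF cAMP read after 1 h detection.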
Consider `CCN(CC)CCCC(C)Nc1ccnc2cc(Cl)ccc12` (stereo not drawn), for which the activity change, negative = inhibition is -2.41% [at 8.38 µM] and 1.11% [at 18.9 µM].
For the compound `CCCCCCC(C)OC(=O)COc1nc(F)c(Cl)c(N)c1Cl` (stereo not drawn), the Potency result was “inactive”.
Still for that read-out and setting: in the case of `CCCCCCOc1ccccc1C(N)=O` it was “inactive”.
Consider `CCC(CN)=C(c1ccccc1)c1ccccc1`, for which the Potency entry was “inactive”.
On the same count and under the same terms, for `CCOC(=O)c1ccccc1OC` the value was “inactive”; for `CC1(O)CSC(C)(O)CS1` (stereo not drawn), “inactive”; for `CC(=O)NCCCS(=O)(=O)O`, “inactive”.
The same measure, in the same setting: for `OCCN1CCN(CCCN2c3ccccc3Sc3ccc(Cl)cc32)CC1` the value was 0.0266 µM (active).
The same measure, in the same setting: for `O=C(O)[C@@H]1CSCN1` the value was “inactive”; for `Cc1ccc(N/N=c2\c(=O)cc/c(=N\Nc3ccc(S(=O)(=O)O)cc3)c2=O)c(C)c1`, “inactive”; for `CC(C)(C)c1ccc(C(=O)O)cc1`, “inactive”.
Take `O=[N+]([O-])c1ccc(O/N=C/c2cc(Br)c(O)c(Br)c2)c([N+](=O)[O-])c1`: the Potency entry was “inactive”.
For `NC(N)=NN=C(/C=C/c1ccc([N+](=O)[O-])o1)/C=C/c1ccc([N+](=O)[O-])o1`, the Potency entry is “inactive”.
Take `CC(C)c1ccc2ncccc2c1`: the Potency entry was “inactive”.
Regarding `C=C1C(=C/C=C2\CCC[C@]3(C)[C@@H]([C@H](C)/C=C/[C@@H](O)C4CC4)CC[C@@H]23)C[C@@H](O)C[C@@H]1O`, the Potency entry was “inactive”.
As for `CC(=O)O[C@@]12CO[C@@H]1C[C@H](O)[C@@]1(C)C(=O)[C@H](O)C3=C(C)[C@@H](OC(=O)[C@H](O)[C@@H](NC(=O)OC(C)(C)C)c4ccccc4)C[C@@](O)([C@@H](OC(=O)c4ccccc4)[C@H]21)C3(C)C`, the Potency result was “inactive”.
Still for that read-out and setting: in the case of `CC[C@@]1(O)C(=O)OCc2c1cc1n(c2=O)Cc2cc3c(CN(C)C)c(O)ccc3nc2-1` it was “inactive”; in that of `C[C@@H](c1ncncc1F)C(O)(Cn1cncn1)c1ccc(F)cc1F` (stereo partly drawn), “inactive”; in that of `O=C(O)Cn1cnnn1`, “inactive”.
The same measure, in the same setting: in the case of `NC(N)=N/N=C/c1c(Cl)cccc1Cl` it was “inactive”; in that of `O=C(CC(=O)C(F)(F)F)c1ccccc1`, “inactive”; in that of `CN1CCCN(C(c2ccccc2)c2ccc(Cl)cc2)CC1` (stereo not drawn), 26.6 µM (active).
The same measure, in the same setting: for `NCCc1cnc[nH]1` the value was “inactive”.
On to `CCOC(=O)[C@H](CCc1ccccc1)N[C@H]1CCc2ccccc2N(CC(=O)O)C1=O`, for which the Potency result was “inactive”.
On the same count and under the same terms, for `Oc1ccc(-c2ccccc2)c(Cl)c1` the value was “inactive”; for `CCOc1cccc(-n2cc(C(=O)N3CCN(c4cc(C(=O)O)c5ccccc5c4)CC3)nc2-c2ccc(C)cc2)c1`, “inactive”.
Still for that read-out and setting: for `OC(CCN1CCCCC1)(c1ccccc1)C1CC2C=CC1C2` (stereo not drawn) the value was “inactive”; for `CC(C)C=O`, “inactive”.

The values above are taken from PubChem BioAssay (Tox21).
